Hits are enriched below; roughly 2.8% of the tested compounds scored in any of these assays.
HIF-2a block: HIF-2a inhibition; 360,000 compounds, 0.72% hits; inhibition, % at 18.8 µM; 786-0 RCC cells HIF-2a reporter, luciferase luminescence, overnight;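 active = inhibition of the luminescence signal of 40% or more relative to plate controls, in a single-dose primary screen at 18.75 µM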
Shn3 inh set2: Schnurri-3 reporter inhibition in Clone20 osteoblasts; Clone20 osteoblast Shn3 3'UTR firefly luciferase, 24 h; inhibition, % at 12.5 µM; 360,000 compounds, 0.52% hits; AID 588674;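 active = mean inhibition of at least 75% with every replicate also reaching 75%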
KKLEB tox: reduces viability of KKLEB cystic fibrosis airway cells. KKLEB CF airway cells viability, ATPlite luminescence, overnight; stronger effect = lower value; cells stimulated with P. aeruginosa culture filtrate. activity change (cytotoxicity), % at 5 µM. 360,000 compounds, 0.36% hits. AID 602141;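 active = corrected activity change at or below -50% at 5 µM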
CF NFkB inh: inhibitors of cystic fibrosis induced NF-kB. KKLEB NF-kB-GFP reporter, PAF-induced, GFP fluorescence overnight. inhibition, % at 5 µM. 360,000 compounds, 0.86% hits;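 active = at least 50% inhibition at 5 µM, scaled per plate between neutral and stimulator controls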;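 also: PAF is a Pseudomonas aeruginosa culture filtrate used as stimulus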
Peg3 promoter: inhibitors of Peg3 promoter. AID 588405. 360,000 compounds, 1.7% hits. HeLa PEG-Prom luciferase reporter, luminescence, overnight. inhibition, % at 20 µM;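 active = inhibition of at least 50% at 20 µM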
TRPM1 prom inh: inhibitors of MITF-driven TRPM1 promoter in melanoma cells | 330,000 compounds, 0.83% hits | inhibition, % at 12.5 µM | SK-MEL-5 TRPM1 promoter luciferase, 24 h;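 active = mean inhibition across replicates of 60% or more, whatever share of single replicates reaches that level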
CF NFkB inh conf: CF NF-kB inhibition confirmation, single concentration. shares compounds with CF NFkB inh. KKLEB CF airway cells, PAF-induced NF-kB-GFP fluorescence, overnight. inhibition, % at 5 µM. 1,300 compounds, 64% hits. AID 602472; in the data active = inhibition above about 40%;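 also: stimulus PAF is a Pseudomonas aeruginosa filtrate and not platelet activating factor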
Large screens that a line does not name were inactive (follow-up assays come after a bar, where shown).

CCN(CC)S(=O)(=O)c1cccc(NC(=O)CC2CCCC2)c1	none
Cc1ccc(S(=O)(=O)Cc2ccc(C(=O)OCc3ccccc3)cc2)cc1	none
CCOC(=O)/C=c1/s/c(=C\c2c(OC)ccc3ccccc23)c(=O)n1CC(=O)NCC1CCCO1 (stereo not given)	CF NFkB inh 54 | CF NFkB inh conf 65
N#C/C(=C(/O)COc1ccccc1)c1nc2ccccc2s1	none
CC(=O)OCC(=O)[C@H]1CC[C@H]2[C@@H]3CCC4=CC(=O)CC[C@]4(C)[C@H]3CC[C@]12C	none
COC(=O)N/N=C/c1ccc(OS(=O)(=O)c2ccc(C)cc2)c(OC)c1	none
CCOC(=O)c1cccc(NS(=O)(=O)c2c(C)[nH]c(=O)[nH]c2=O)c1	none
CCC1Oc2ccccc2N(CC(=O)NC2CCCCC2)C1=O (stereo not given)	none
O=C(c1cccc(C(F)(F)F)c1)C1CCCN(C(=O)c2cc(C3CC3)[nH]n2)C1 (stereo not given)	none
CCC(=O)N1CCc2cc(S(=O)(=O)NC(Cc3ccccc3)C(=O)O)ccc21 (stereo not given)	none
CC(=O)NC(c1ccco1)c1cc(Cl)c2cccnc2c1O (stereo not given)	none (no result: TRPM1 prom inh)
CCC(CO)Oc1cc(NCc2cc(C)cc(C)c2)c2ncn(C(C)C)c2c1 (stereo not given)	CF NFkB inh 67 | CF NFkB inh conf inactive
CCOc1ccc(-c2cc(C(=O)N3CCN(C)CC3)c3ccccc3n2)cc1	none
CCC(CO)Oc1cc(NCc2ccc(C)c(C)c2)c2ncn(C(C)C)c2c1 (stereo not given)	CF NFkB inh 52 | CF NFkB inh conf inactive
Oc1ccc(Cl)cc1Cc1cc(Cl)ccc1O	CF NFkB inh 77 | CF NFkB inh conf 90
O=C(CNC(=O)c1cccs1)Nc1cccc(S(=O)(=O)N2CCOCC2)c1	none
COCc1cc(=O)[nH]c(SCCS(=O)(=O)c2ccc(Cl)cc2Cl)n1	CF NFkB inh 100 | CF NFkB inh conf inactive
Oc1ccc(/C=N/Nc2nc(-c3cccnc3)nc3ccccc23)c(O)c1	none
COc1ccc(N=Cc2cc3c(cc2O)OC(N)=C(C#N)C3c2ccccc2)cc1 (stereo not given)	CF NFkB inh 56 | CF NFkB inh conf 85
CC(Sc1nc(N)cc(=O)[nH]1)C(=O)Nc1ccc(N2CCOCC2)cc1 (stereo not given)	none (no result: TRPM1 prom inh)
COc1ccc2c(c1)c(C(C)=O)c(C)n2-c1ccc(C(C)=O)cc1	CF NFkB inh 64 | CF NFkB inh conf 74
O=C(NC1CCSC1=O)C1CC(=O)N(c2ccc(F)cc2)C1 (stereo not given)	none
c1ccc2nc(-c3ccc(N4CCOCC4)cc3)ccc2c1	none
O=C(OC1CCOC1=O)c1ccccc1C(=O)c1ccc(Cl)c([N+](=O)[O-])c1 (stereo not given)	CF NFkB inh 72 | CF NFkB inh conf 52
COCCNC(=O)c1c(N)n(/N=C/c2ccc(F)cc2)c2nc3ccccc3nc12	none (no result: TRPM1 prom inh)
C#CCOCCOCCOCCNc1nc(N2CCN(C(=O)CCCCCCCCCCNC(=O)[C@@H](CCC(=O)O)n3cc(CCCCCN)nn3)CC2)nc(N2CCN(C(=O)CCCCCCCCCCNC(=O)[C@H](CCCCN)n3cc(C[C@@H](C)CC)nn3)CC2)n1	none
O=C(N/N=C/c1ccccc1)c1[nH]c2ccc(Br)cc2c1-c1ccccc1	CF NFkB inh 61, TRPM1 prom inh 74 | CF NFkB inh conf 85
Cc1ccc(Nc2ccc(S(=O)(=O)N3CCOCC3)cc2[N+](=O)[O-])c(C)c1	none
CC(C)CC(NC(=O)CCC(=O)OCC(=O)[C@@]1(O)CCC2[C@@H]3CCC4=CC(=O)C=C[C@]4(C)C3[C@@H](O)C[C@@]21C)C(=O)O (stereo not given in full)	CF NFkB inh 83 | CF NFkB inh conf inactive
CCOC(=O)C(=O)N(C)c1c(CC)nc2c(OCc3ccccc3C)cccn12	none (no result: TRPM1 prom inh)
CCOC(=O)C1CCN(C(=O)c2ccc(OCC(=O)Nc3cccc(C(F)(F)F)c3)cc2)CC1	none
O=C(O)CCS(=O)(=O)c1nc(-c2cccs2)cc(C(F)(F)F)n1	none
COc1cccc(-c2cc(NC=O)c3ncc(-c4ccc(C(C)=O)cc4)n3c2)c1	CF NFkB inh 59 (no result: TRPM1 prom inh) | CF NFkB inh conf 63
COc1ccccc1NC(=S)N(CCCN(C)C)Cc1cc2cc3c(cc2[nH]c1=O)OCO3	none
CC(C)Cn1c(CCNC(=O)c2ccco2)nc2ccccc21	none
CC1CN(C(=O)c2cccc(S(=O)(=O)N3CCN(c4ccc(F)cc4)CC3)c2)CC(C)O1 (stereo not given)	none
ON=C1c2ccccc2-c2cc(Br)ccc21	CF NFkB inh 78 | CF NFkB inh conf 73
O=c1cc(-c2ccccc2)[nH]n1-c1ccccc1	CF NFkB inh 58 | CF NFkB inh conf inactive
Cc1sc(NC(=O)c2sc3nc4c(C)cccc4cc3c2N)c(C#N)c1C	none
CCN(CC1CCCO1)C(=O)c1cc(COc2ccccc2SC)on1 (stereo not given)	none
CC(=O)[C@H]1CC[C@H]2[C@@H]3CCC4=CC(=O)CC[C@]4(C)[C@H]3[C@H](O)C[C@]12C	none
CCOc1ccccc1C(=O)NCC(=O)N1CCN(Cc2ccc3c(c2)OCO3)CC1	CF NFkB inh 74 | CF NFkB inh conf inactive
Cn1ccc2c(N3c4ccccc4CCc4ccccc43)cc3c(c21)C1CCC3O1 (stereo not given)	CF NFkB inh 84.8 (no result: TRPM1 prom inh) | CF NFkB inh conf inactive
C=C1C(=O)[C@]23C[C@H]1CC[C@H]2[C@]1(C)[C@@H](OC(C)=O)CC[C@@](C)(C(=O)O)[C@H]1C[C@@H]3OC(C)=O	CF NFkB inh 62 (no result: TRPM1 prom inh) | CF NFkB inh conf inactive
CCN=c1scc(-c2ccc(F)cc2)n1/N=C/c1ccccn1	none
COC(=O)c1c(C)n(-c2ccc(OC)cc2)c2ccc(O)cc12	CF NFkB inh 58 (no result: TRPM1 prom inh) | CF NFkB inh conf 84
CCn1c(=O)c2c(cnn2C)c2ccccc21	CF NFkB inh 72 | CF NFkB inh conf 78
Cc1c(CCNC=O)cc(C)c2c3c(oc12)CCCC3	CF NFkB inh 58 | CF NFkB inh conf inactive
COc1ccccc1N(C)c1cc2c(c3c1ccn3C)C1CCC2O1 (stereo not given)	CF NFkB inh 91.7 (no result: TRPM1 prom inh) | CF NFkB inh conf inactive
C[C@]12CCC(O)CC1CCC1C2CC[C@]2(C)C(c3cc(C(F)(F)F)n[nH]3)CCC12 (stereo not given in full)	CF NFkB inh 56.5, Peg3 promoter 100.8 | CF NFkB inh conf 71.4
CC(C)CC1C(=O)N(Cc2cn(Cc3ccco3)nn2)CCS(=O)(=O)N1Cc1ccc(-c2ccc(Cl)cc2)cc1 (stereo not given)	CF NFkB inh 64.6 (no result: TRPM1 prom inh) | CF NFkB inh conf 41.3
Cc1ccc2ncnc(Nc3cccc(C(=O)O)c3)c2c1	none
C=CC[C@@H](CC(=O)N(CCO)Cc1ccccc1)C(=O)NC[C@H](OC(=O)[C@@H](CC=C)Cc1ccc(F)cc1)c1ccccc1	CF NFkB inh 73, Peg3 promoter 71 | CF NFkB inh conf 92
CCCN(CC(=O)Nc1ccccc1C)C(=O)CCN1C(=O)c2cccc([N+](=O)[O-])c2C1=O	none

Screening data as filed in PubChem BioAssay.
